From PubChem BioAssay AID623877 (Johns Hopkins Ion Channel Center, 2012) come the findings set out here.

The campaign covered roughly 340,000 compounds. About 1,000 (0.29%) were called active.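 Rule for the calls: active = fluorescence-ratio B-score plate-corrected deviation score at least 3 library SD below zero, with starting fluorescence score within 5 deviations; inactive = the rest.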 For the sample, actives were picked, then their nearest neighbours and some compounds at random.

Anoctamin-1 (Mus musculus), sequence (Q8BHY3 whole entry, looked up): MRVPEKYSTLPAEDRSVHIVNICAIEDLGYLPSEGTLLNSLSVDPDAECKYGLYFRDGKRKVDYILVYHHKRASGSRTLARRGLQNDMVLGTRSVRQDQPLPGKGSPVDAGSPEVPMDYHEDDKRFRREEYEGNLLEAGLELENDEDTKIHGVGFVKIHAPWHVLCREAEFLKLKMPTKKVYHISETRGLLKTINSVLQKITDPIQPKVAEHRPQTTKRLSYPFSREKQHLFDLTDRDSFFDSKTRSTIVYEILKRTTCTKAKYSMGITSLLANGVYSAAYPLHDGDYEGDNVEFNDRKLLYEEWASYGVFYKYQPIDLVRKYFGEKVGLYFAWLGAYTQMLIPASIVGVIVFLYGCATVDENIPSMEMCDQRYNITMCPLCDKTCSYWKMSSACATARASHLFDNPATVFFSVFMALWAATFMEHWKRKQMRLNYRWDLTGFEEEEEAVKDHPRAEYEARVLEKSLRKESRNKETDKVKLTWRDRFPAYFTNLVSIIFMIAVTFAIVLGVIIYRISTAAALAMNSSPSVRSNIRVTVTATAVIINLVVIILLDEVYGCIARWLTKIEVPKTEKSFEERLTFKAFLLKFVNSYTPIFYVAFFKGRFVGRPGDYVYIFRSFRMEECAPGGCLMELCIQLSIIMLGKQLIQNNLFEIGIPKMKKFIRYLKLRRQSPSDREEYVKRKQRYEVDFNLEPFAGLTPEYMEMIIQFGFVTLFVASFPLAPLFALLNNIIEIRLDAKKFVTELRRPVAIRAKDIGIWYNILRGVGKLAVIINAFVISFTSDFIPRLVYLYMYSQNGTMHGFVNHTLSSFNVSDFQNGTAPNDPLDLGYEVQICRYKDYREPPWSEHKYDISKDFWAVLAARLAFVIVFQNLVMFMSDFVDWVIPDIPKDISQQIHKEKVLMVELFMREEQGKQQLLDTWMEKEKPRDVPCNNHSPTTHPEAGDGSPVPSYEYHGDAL

This experiment concerns the target Anoctamin-1 (Mus musculus) (UniProt Q8BHY3). Put plainly: mouse ANO1 channel activation – cell-based, HTS, primary screen (AID 623877).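 For B-score: channel opened by trigger with iodide after compound preincubation; score built on the fluorescence ratio of max minus min over baseline; more negative score means more quench and so TMEM16A activation or potentiation.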 Particulars: HEK293 TMEM16A/YFP-H148Q/I152L, iodide quench fluorescence, at 10 µM; hits give low values.
As to `CCCOc1ccc(Cn2c(O)cc(=O)[nH]c2=O)cc1`, the B-score entry is “inactive”.

For `Cc1cc(=O)n2nc(N3CCCC3C(=O)NCCCN3CC(C)CC(C)C3)sc2n1` (stereo not given), the B-score is -18.1 (active). Turning to `CCn1c(Cc2ccccc2)nnc1SCc1nc2ccccc2c(=O)[nH]1`, the B-score entry is “inactive”. Consider `CCOc1cc(/C=C2/N=C(c3ccc(C(C)(C)C)cc3)OC2=O)cc(Cl)c1OS(C)(=O)=O`, for which the B-score entry is “inactive”. Regarding `CCOC(=O)c1cc(NC(=O)SCC(=O)O)c(C)nc1C`, the B-score entry is “inactive”.

`Cc1ccc(-c2csc(C(C#N)=C(O)CN3CCN(C(=O)c4ccco4)CC3)n2)cc1`: the B-score result is “inactive”. For `Cc1c(C(=O)NNC(=O)c2ccncc2)oc2ccccc12`, the B-score result was “inactive”.

On to `COc1ccc(C(=O)OCC(=O)NCC2CCCCC2)cc1S(=O)(=O)N1CCCc2ccccc21`, for which the B-score entry is “inactive”. For the compound `CCC(C)n1[nH]c(=O)c2c(C)cc(C)nc21` (stereo not given), the B-score is -6.98 (active).

Regarding `C#CCOCCOCCOCCNc1nc(N2CCN(C(=O)[C@H](C(C)C)n3cc(CCO)nn3)CC2)nc(N2CCN(C(=O)[C@H]([C@@H](C)CC)n3cc(CCCN=C(N)N)nn3)CC2)n1`, the B-score result was “inactive”. As for `O=C(CSc1ccccn1)N1CCN(S(=O)(=O)c2ccc(Cl)cc2)CC1`, the B-score result is “inactive”. For the compound `COc1cccc(NC(=O)CN(C)C(=O)c2cc(C3CC3)nn2-c2ccccc2)c1`, the B-score result was “inactive”. Under `Cc1c(C(=O)NC(=S)NCc2cccnc2)oc2ccccc12` stands -24.9 (active); under `NS(=O)(=O)c1ccc(NC(=O)COC(=O)c2c3c(nc4ccccc24)/C(=C\c2ccc4c(c2)OCO4)CCC3)cc1`, “inactive”; under `Oc1cc2c(cc1O)CN(C(=S)NCCc1ccc(Cl)cc1)CCC2`, “inactive”.

Turning to `Cc1cc(=O)n2nc(N3CCCC(C(=O)NCCC4=CCCCC4)C3)sc2n1` (stereo not given), the B-score entry is “inactive”. Consider `CCCSc1ncccc1C(=O)O`, for which the B-score result is “inactive”.

As for `CCOc1ccc(N(CC(=O)NC2CCCCCC2)S(=O)(=O)c2c(C)[nH]c(=O)[nH]c2=O)cc1`, the B-score entry is “inactive”. On to `Cc1cnc(CN(C)C(=O)CC2C(=O)NCCN2Cc2cccc(F)c2F)[nH]1` (stereo not given), for which the B-score result was “inactive”.

As to `COc1ccc(-c2ccnc(SCC(=O)N3CCOCC3)n2)cc1`, the B-score entry is “inactive”. In the case of `COC(=O)C[n+]1cccc2ccccc21`, the B-score was -8.8 (active). With `COc1ccc(NC(=O)Cn2nnc(C(=O)NCCc3ccc(OC)c(OC)c3)c2N)cc1` the entry was “inactive”; with `CN(C)S(=O)(=O)c1ccc(C(=O)NCCN=C2NS(=O)(=O)c3ccccc32)cc1`, “inactive”. In the case of `O=C(CN1CCN(c2ccccc2O)CC1)NC(=O)NCc1ccccc1`, the B-score entry was “inactive”. For `O=C1c2ccccc2C(=O)N1CCCCCCN1C(=O)c2ccccc2C1=O`, the B-score entry was “inactive”. Under `CCc1nnc(NC(=O)CSc2nc(SC)ns2)s1` stands “inactive”; under `CC(C)c1nc2oc3c(N4CCN(C)CC4)ncnc3c2c2c1CCC2`, “inactive”. As for `Nc1nnc(SCC(=O)NC2CCCc3ccccc32)s1` (stereo not given), the B-score is -16.7 (active). Take `CCN(CC)CCOc1ccc2c(c1)C(=NNC(=O)c1ccccn1)c1cc(OCCN(CC)CC)ccc1-2`: the B-score entry is “inactive”. Under `O=C(Cc1ccc(Br)cc1)NCCN1CCOCC1` stands “inactive”; under `C=CC(COCc1ccccc1)N(Cc1ccccc1)S(=O)(=O)c1ccccc1Br` (stereo not given), -4.97 (active). Under `CC(=O)OCC(COC(C)=O)OC(C)=O` stands “inactive”. As for `CCOC(=O)c1sc(/N=C/C2=C(O)CC(C)(C)CC2=O)c(C(=O)OCC)c1C`, the B-score is -35.4 (active).

`CC(=O)Oc1ccc(OC(C)=O)c2c1C1C=CC2CC1`: the B-score result is “inactive”. Turning to `Cc1ccc(C(=O)NC(=S)NCc2cccnc2)cc1`, the B-score result is “inactive”. As to `O=c1[nH]c(=S)[nH]c(O)c1/C=C1\C=Nc2ccccc21`, the B-score entry was “inactive”. With `O=C(CN1CCCSc2ccccc21)N1CCN(S(=O)(=O)c2ccccc2)CC1` the entry was “inactive”; with `CCOc1ccccc1NC(=S)NC(=O)CCc1ccccc1`, “inactive”. With `CCOCCCNC(=S)N1CCC(NC(=O)C2CCCCC2)CC1`, the B-score result was “inactive”. As to `C=CC(COCc1ccccc1)N(CC(=O)OC)S(=O)(=O)c1cc(Br)ccc1OC` (stereo not given), the B-score entry was “inactive”.

On to `C[C@H](NC(=O)c1nc[nH]c1C(=O)N[C@@H](C)C(=O)OC(C)(C)C)C(=O)OC(C)(C)C`, for which the B-score result is “inactive”. As for `O=C(c1c(F)cccc1Cl)N1CCN(c2ccccn2)CC1`, the B-score entry is “inactive”. With `Nc1ncnc2c1cnn2C1CC(O)C(CO)O1` (stereo not given) the entry was “inactive”; with `O=C(O)c1cccc2c1C(=O)N(C1CCCCC1)C2`, “inactive”. With `O=C(Nc1cccc([N+](=O)[O-])c1)Nn1cnnc1`, the B-score result is “inactive”. Regarding `CCn1ccnc1CN(C)Cc1nc(-c2ccc3c(c2)OCO3)no1`, the B-score result was “inactive”. With `COc1ccc(Nc2nc(-c3cccnc3)nc3ccccc23)cn1` the figure was -6.47 (active).

On to `Nn1c(SCC(=O)NC2CCCc3ccccc32)nnc1C1CC1` (stereo not given), for which the B-score result is “inactive”. For `CC(=O)C[C@@H](O)CC(=O)[C@H]1OC(=O)CCCCCCc2ccccc21`, the B-score was -17.5 (active). Regarding `Cc1ccc(NC(=O)CSc2nc(CSc3ccc(C)cc3)cc(=O)[nH]2)cc1`, the B-score is -12.6 (active).

Take `O=C(CSc1nncs1)NC1CCCc2ccccc21` (stereo not given): the B-score entry is “inactive”.

On to `O=C(C1CCC1)N1CCN(S(=O)(=O)c2ccc([N+](=O)[O-])cc2)CC1`, for which the B-score entry was “inactive”.

Regarding `C=CC[C@H](CC(=O)N(CCO)Cc1ccccc1)C(=O)N[C@@H](COC(=O)[C@@H](CC=C)Cc1ccc(F)cc1)Cc1ccccc1`, the B-score result is “inactive”. For `COc1ccc(C(CCN(Cc2ccc(OC)c(OC)c2)C(=O)CCl)c2ccccc2)cc1` (stereo not given), the B-score entry is “inactive”. With `CC(C)NC(=O)NC(=O)CSc1nnc(-c2ccccc2F)n1N` the entry was “inactive”.
